In all, about 5,500 compounds went through this assay and about 2,000 (36%) were called active. Not shown: some 18% with an inconclusive outcome. Cut-off read from the data, not from the text of the source: active = normalized growth mostly below about 0.91 (no sharp cut-off); inconclusive = no clear call, values can overlap the other calls; inactive = mostly above about 0.92. The list shows a part of the results.
Assay: chemical genetic growth profiling, strain panel (AID 1159580);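 note: tested at 20 µM; growth read once vehicle control cultures reached saturation at 30 °C; 1 = growth at the plate median or of vehicle wells; lower values mean less growth of the strain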
Conditions: growth OD

Measured: normalized growth

COP(N)(=O)SC (configuration not stated)
inactive: S. cerevisiae deletion strains, locus YJR075W, strain HOC1, active compounds read low 1.01 | S. cerevisiae deletion strains, locus YKL009W, strain mrt4, active compounds read low 1 | S. cerevisiae deletion strains, locus YKL068W, active compounds read low 0.999 | S. cerevisiae deletion strains, locus YKL085W, strain MDH1 (second series), active compounds read low 1 | S. cerevisiae deletion strains, locus YKL085W, strain MDH1, active compounds read low 1 | S. cerevisiae deletion strains, locus YKL160W, strain elf1, active compounds read low 0.995 | S. cerevisiae deletion strains, locus YKL190W, strain CNB1, active compounds read low 1 | S. cerevisiae deletion strains, locus YKR001C, strain vps1, active compounds read low 1.03 | S. cerevisiae deletion strains, locus YKR026C, strain gcn3, active compounds read low 0.995 | S. cerevisiae deletion strains, locus YKR091W, strain srl3, active compounds read low 1 | S. cerevisiae deletion strains, locus YLL001W, strain dnm1, active compounds read low 0.981 | S. cerevisiae deletion strains, locus YLL026W, active compounds read low 0.996 | S. cerevisiae deletion strains, locus YLL041C, strain sdh2, active compounds read low 1 | S. cerevisiae deletion strains, locus YLR027C, strain aat2, active compounds read low 0.999 | S. cerevisiae deletion strains, locus YLR039C, strain RIC1, active compounds read low 1.04 | S. cerevisiae deletion strains, locus YLR058C, strain SHM2, active compounds read low 1.01 | S. cerevisiae deletion strains, locus YLR102C, strain apc9, active compounds read low 1.02 | S. cerevisiae deletion strains, locus YLR113W, strain HOG1, active compounds read low 0.963 | S. cerevisiae deletion strains, locus YLR221C, strain rsa3, active compounds read low 0.991 | S. cerevisiae deletion strains, locus YLR258W, strain gsy2, active compounds read low 1.01 | S. cerevisiae deletion strains, locus YLR262C, strain YPT6 (second series), active compounds read low 1.01 | S. cerevisiae deletion strains, locus YLR262C, strain YPT6, active compounds read low 1.02 | S. cerevisiae deletion strains, locus YLR268W, strain sec22, active compounds read low 1.01 | S. cerevisiae deletion strains, locus YLR320W, strain mms22, active compounds read low 1.01 | S. cerevisiae deletion strains, locus YLR330W, strain CHS5, active compounds read low 1 | S. cerevisiae deletion strains, locus YLR342W, strain FKS1 (second series), active compounds read low 1.03 | S. cerevisiae deletion strains, locus YLR342W, strain FKS1, active compounds read low 1.01 | S. cerevisiae deletion strains, locus YLR357W, strain rsc2, active compounds read low 1.02 | S. cerevisiae deletion strains, locus YLR370C, strain arc18, active compounds read low 1.01 | S. cerevisiae deletion strains, locus YLR371W, strain rom2, active compounds read low 1.02 | S. cerevisiae deletion strains, locus YLR384C, strain iki3, active compounds read low 1 | S. cerevisiae deletion strains, locus YLR418C, strain cdc73, active compounds read low 1.01 | S. cerevisiae deletion strains, locus YML016C, strain PPZ1, active compounds read low 0.992 | S. cerevisiae deletion strains, locus YML032C, strain rad52, active compounds read low 1.03 | S. cerevisiae deletion strains, locus YML120C, strain ndi1, active compounds read low 1 | S. cerevisiae deletion strains, locus YML124C, strain tub3, active compounds read low 1.01 | S. cerevisiae deletion strains, locus YMR058W, strain fet3, active compounds read low 1.01 | S. cerevisiae deletion strains, locus YMR078C, strain ctf18, active compounds read low 1.02 | S. cerevisiae deletion strains, locus YMR125W, strain sto1, active compounds read low 1.01 | S. cerevisiae deletion strains, locus YMR129W, active compounds read low 0.992 | S. cerevisiae deletion strains, locus YMR205C, strain PFK2, active compounds read low 1.02 | S. cerevisiae deletion strains, locus YMR223W, strain ubp8, active compounds read low 1.02 | S. cerevisiae deletion strains, locus YMR231W, strain pep5, active compounds read low 1.01 | S. cerevisiae deletion strains, locus YMR263W, strain SAP30, active compounds read low 0.994 | S. cerevisiae deletion strains, locus YMR307W, strain GAS1, active compounds read low 1.02 | S. cerevisiae deletion strains, locus YNL067W, strain RPL9B, active compounds read low 0.99 | S. cerevisiae deletion strains, locus YNL071W, strain lat1, active compounds read low 1 | S. cerevisiae deletion strains, locus YNL128W, strain TEP1, active compounds read low 0.991 | S. cerevisiae deletion strains, locus YNL153C, strain GIM3, active compounds read low 0.996 | S. cerevisiae deletion strains, locus YNL183C, strain NPR1, active compounds read low 0.985 | S. cerevisiae deletion strains, locus YNL209W, strain ssb2, active compounds read low 1 | S. cerevisiae deletion strains, locus YNL233W, strain BNI4, active compounds read low 0.992 | S. cerevisiae deletion strains, locus YNL248C, strain rpa49, active compounds read low 0.969 | S. cerevisiae deletion strains, locus YNL250W, strain rad50, active compounds read low 1.01 | S. cerevisiae deletion strains, locus YNL271C, strain bni1, active compounds read low 1.01 | S. cerevisiae deletion strains, locus YNL298W, strain CLA4, active compounds read low 1.02 | S. cerevisiae deletion strains, locus YNL307C, strain MCK1, active compounds read low 1.03 | S. cerevisiae deletion strains, locus YNL322C, strain KRE1 (second series), active compounds read low 1 | S. cerevisiae deletion strains, locus YNL322C, strain KRE1, active compounds read low 0.999 | S. cerevisiae deletion strains, locus YNR049C, strain mso1, active compounds read low 0.996 | S. cerevisiae deletion strains, locus YNR052C, strain pop2, active compounds read low 1.02 | S. cerevisiae deletion strains, locus YOL006C, strain TOP1, active compounds read low 1.03 | S. cerevisiae deletion strains, locus YOL012C, strain htz1 0.95 | S. cerevisiae deletion strains, locus YOL147C, strain pex11, active compounds read low 1.02 | S. cerevisiae deletion strains, locus YOR001W, strain rrp6, active compounds read low 0.979 | S. cerevisiae deletion strains, locus YOR061W, strain CKA2, active compounds read low 0.994 | S. cerevisiae deletion strains, locus YOR069W, strain VPS5, active compounds read low 1 | S. cerevisiae deletion strains, locus YOR070C, strain gyp1, active compounds read low 1.01 | S. cerevisiae deletion strains, locus YOR080W, strain dia2, active compounds read low 1 | S. cerevisiae deletion strains, locus YOR083W, strain WHI5, active compounds read low 0.999 | S. cerevisiae deletion strains, locus YOR106W, strain vam3, active compounds read low 0.993 | S. cerevisiae deletion strains, locus YOR136W, strain idh2, active compounds read low 1.01 | S. cerevisiae deletion strains, locus YOR144C, strain elg1, active compounds read low 1.01 | S. cerevisiae deletion strains, locus YOR184W, strain ser1, active compounds read low 1.03 | S. cerevisiae deletion strains, locus YOR231W, strain MKK1, active compounds read low 1.05 | S. cerevisiae deletion strains, locus YOR265W, strain rbl2, active compounds read low 1.01 | S. cerevisiae deletion strains, locus YOR270C, strain vph1, active compounds read low 0.987 | S. cerevisiae deletion strains, locus YOR290C, strain snf2, active compounds read low 1 | S. cerevisiae deletion strains, locus YOR316C, strain cot1, active compounds read low 1.01 | S. cerevisiae deletion strains, locus YPL051W, strain arl3, active compounds read low 1 | S. cerevisiae deletion strains, locus YPL055C, strain LGE1, active compounds read low 0.984 | S. cerevisiae deletion strains, locus YPL078C, strain atp4, active compounds read low 0.986 | S. cerevisiae deletion strains, locus YPL106C, strain sse1, active compounds read low 1 | S. cerevisiae deletion strains, locus YPL240C, strain hsp82, active compounds read low 1 | S. cerevisiae deletion strains, locus YPL241C, strain CIN2, active compounds read low 0.994 | S. cerevisiae deletion strains, locus YPL256C, strain CLN2, active compounds read low 1.06 | S. cerevisiae deletion strains, locus YPR119W, strain clb2, active compounds read low 1.01 | S. cerevisiae deletion strains, locus YPR141C, strain kar3, active compounds read low 1.01 | S. cerevisiae deletion strains, locus YPR163C, strain tif3, active compounds read low 1.02 | S. cerevisiae deletion strains, locus YPR167C, strain met16, active compounds read low 1.01 | S. cerevisiae deletion strains, strain wtn01, active compounds read low 1.01 | S. cerevisiae strains, strain wild type, active compounds read low 0.996

From PubChem BioAssay AID1159580 (chemical genetic matrix, 2015)
